Assay results reported in PubChem BioAssay (EPA / NIEHS).
Inconclusive results are not listed. Calls of active or inactive are those of the source. Rule for the calls: active = hit-call score of the fitted dose curve at least 0.9, where 1 is the maximum; inconclusive = response in the unintended direction; inactive = score below 0.9.

Experiment: ATG_XTT_Cytotoxicity: Cytotoxicity Assessment in the Attagene TRANS-FACTORIAL HepG2 Assay (AID 2283584)
Summary of the method: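 Viability endpoint from XTT after 24 h chemical exposure of reporter-transfected human HepG2 liver cells; signal loss fitted relative to DMSO negative control.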

SMILES	outcome
CCC(Cc1c(I)cc(I)c(N)c1I)C(=O)O (stereo not drawn)	inactive
Brc1ccccn1	inactive
O=C1OC(=O)c2ccc3c4c(ccc1c24)C(=O)OC3=O	inactive
CCOC(C=C(C)CCC=C(C)C)OCC	inactive
CC(C)(C)c1cc(CCC(=O)NCCCCCCNC(=O)CCc2cc(C(C)(C)C)c(O)c(C(C)(C)C)c2)cc(C(C)(C)C)c1O	inactive
CCN(CC)c1ccc(C=O)c(O)c1	inactive
O=C(c1ccccc1)c1ccc(O)cc1O	inactive
CCOCN(C(=O)CS(=O)(=O)O)c1c(C)cccc1CC	inactive
COCCOCCC[Si](C)(O[Si](C)(C)C)O[Si](C)(C)C	inactive
C=C(C)CCCC	inactive
CC1=CCC(=O)O1	inactive

Experiment: TOX21_p53_BLA_p2_viability: Viability Assessment in the Tox21 HCT-116 p53 Agonism Beta-lactamase Assay, Phase 2 (AID 2283591);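 note: compound exposure lasted 16 h at 37 °C; actives lower the ATP signal meaning cytotoxicity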
Summary of the method: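 Cytotoxicity readout: CellTiter-Glo ATP luminescence, 30 min at room temperature, after the beta-lactamase read. Cells were HCT116 exposed 16 h at 37C to compounds pin-transferred at 217-fold dilution from DMSO stocks.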

SMILES	AC50	outcome
O=C1C=CC(=O)N1c1ccc(Cc2ccc(N3C(=O)C=CC3=O)cc2)cc1	71 µM (active)	
CC(C)(C)C(=O)C1C(=O)c2ccccc2C1=O		inactive
CCCCCCCC/C=C\CCCCCCCC(=O)N(C)CC(=O)O	37.1 µM (active)	
CC(C)OC=O		inactive
CCc1cc(Cc2cc(CC)c(N)c(CC)c2)cc(CC)c1N		inactive
CCC(Cc1c(I)cc(I)c(N)c1I)C(=O)O (stereo not drawn)		inactive
O=C(c1ccccc1)c1ccc(O)cc1O		inactive
